Screening data from PubChem BioAssay.
BRCA1 expr up – increases BRCA1 expression | MCF7-BRCA1-FFLuc reporter, luminescence, 48 h; response scale: scaled: vehicle 0%, 10 µM genistein 100% | hit rate 1.1% among 380,000 | Potency, µM (titrated, usually from 46.1 µM), for the others: at the top dose activation, most hits filed as activators | AID 624202; further: potency means the concentration at half of the fitted maximal effect; nearly all actives have a fitted effect of over 80% in size
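MCF7 cells carrying a BRCA1-firefly luciferase reporter (2000 cells/well, phenol-red free MEM) were attached for 2 h at 37 °C, then given compounds for 48 h. Luminescence was read 15 min after luciferase reagent; activity normalized to genistein (10 microM) and DMSO.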
RORg inh – inhibitors of mouse ROR gamma transcriptional activity. P51450. hit rate 5.4% among 310,000. Potency, µM (titrated, usually from 53.6 µM), inactives show at the highest dose activity change, negative = inhibition, usual class: inhibitors. Drosophila S2 Gal4-RORgamma UAS-luciferase reporter, 20 h; further: potency means the concentration at half of the fitted maximal effect; on the % scale 0 is the no-effect control and ±100 the full control effect; nearly all actives have a fitted effect of over 60% in size
Target sequence (P51450 whole entry, looked up, the tested form may be a part): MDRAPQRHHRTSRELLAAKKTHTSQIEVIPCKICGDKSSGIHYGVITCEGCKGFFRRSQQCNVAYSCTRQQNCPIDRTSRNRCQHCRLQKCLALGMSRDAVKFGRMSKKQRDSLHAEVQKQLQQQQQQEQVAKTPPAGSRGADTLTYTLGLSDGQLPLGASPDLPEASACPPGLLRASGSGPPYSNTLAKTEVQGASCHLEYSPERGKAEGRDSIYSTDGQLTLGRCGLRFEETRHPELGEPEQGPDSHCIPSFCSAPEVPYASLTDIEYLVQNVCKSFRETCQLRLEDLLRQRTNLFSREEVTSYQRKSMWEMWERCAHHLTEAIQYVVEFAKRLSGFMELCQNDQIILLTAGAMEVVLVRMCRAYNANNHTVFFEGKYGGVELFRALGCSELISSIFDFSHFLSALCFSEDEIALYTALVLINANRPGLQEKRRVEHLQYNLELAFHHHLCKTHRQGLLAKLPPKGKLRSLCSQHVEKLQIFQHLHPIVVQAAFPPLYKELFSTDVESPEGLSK
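Luminescence from a UAS-regulated Photinus luciferase reporter in stably transfected Drosophila Schneider cells is measured; decreased signal marks ROR gamma inhibition. Fusion expression is induced by 700 uM copper sulfate for 20 hr.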
p53 reactivation – re-activators of mutant p53; H1299 p53-A138V BP100-luciferase reporter, luminescence, 24 h; Potency, µM (series often up to 92.2 µM), for inactives: top-dose activity change, positive = activation, actives largely listed as activators; hit rate 0.063% among 320,000; further: potency means the concentration at half of the fitted maximal effect; % of control where 0% means no effect; nearly all actives have a fitted effect of over 45% in size
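p53-null H1299 cells stably carrying temperature-sensitive p53-A138V and a BP100-luciferase reporter were pinned with compounds (4-point, 1:5 series) and held 24 hrs at 37 deg C. Luminescence was read 10 min after detection reagent.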
ELG1 repair inh – ELG1-dependent DNA repair inhibition | hit rate 2.3% among 330,000 | AID 504467 | HEK293T ELG1-luciferase reporter, luminescence, 16 h; DNA damage induced by 5-fluorouridine | Potency, µM (series often up to 46.1 µM), for the others: top-dose activity change, negative = inhibition, actives largely listed as inhibitors; further: potency means the concentration at half of the fitted maximal effect; on the % scale 0 is the no-effect control and ±100 the full control effect; nearly all actives have a fitted effect of over 55% in size
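Step one: seed 2,000 cells per well. Step two: pin-transfer compound or DMSO alongside 5-fluorouridine. Step three: incubate 16 hr, 37 °C, 5% CO2. Step four: add ONE-Glo, wait 30 min, read luminescence.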
Gal4-VP16 FLuc – inhibits Gal4-VP16 luciferase reporter, ROR gamma counter-screen; Drosophila S2 Gal4-VP16 UAS-luciferase, luminescence, 20 h; Potency, µM (series often up to 53.6 µM), for the others: at the top dose activity, negative = inhibition, most hits filed as inhibitors; hit rate 3.5% among 310,000; AID 2546;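 further: Gal4-VP16 expression switched on by copper sulfate through the metallothionein promoter; potency means the concentration at half of the fitted maximal effect; on the % scale 0 is the no-effect control and ±100 the full control effect; nearly all actives have a fitted effect of over 50% in size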
Giardia kill – kills Giardia lamblia | hit rate 0.15% among 340,000 | activity change, % at 7.66 µM, hits read low | Giardia lamblia trophozoite viability; in the data active means activity change below about -80%; inconclusive means between about -30% and that limit;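 further: parasites exposed to compound for two days anaerobically before the ATP read; on the % scale 0 is the no-effect control and ±100 the full control effect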
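Trophozoites 100 cells/well + cpd; 48 hrs, 37 deg C, anaerobic. ATPLite 1-Step added, 15-30 min RT, luminescence read (ATP-based viability).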
* hit, by the source's call; ? = inconclusive; / = no result shown. Compounds with a hit are over-represented: about 7.6% of the library has one in this group of screens. Unless noted, the call rests on the fitted dose curve; in most records, active means well fitted curve in the direction sought with a large enough effect; inconclusive means small, poorly fitted or top-dose-only effect, or another doubt; inactive means no such curve, though single readings can be large; an effect the other way counts as inactive or inconclusive.

SMILES | BRCA1 expr up | RORg inh | p53 reactivation | ELG1 repair inh | Gal4-VP16 FLuc | Giardia kill
O=C(NC(=S)Nc1ccc(Cc2ccncc2)cc1)c1ccccc1 | 10.1% | ? | ? | -10.1% | ? | -13.7
Cc1ccc(S(=O)(=O)Cc2ccc(C(=O)N3CCN(c4ccccn4)CC3)o2)cc1 | -26.8% | -2.8% | -0.9% | ? | 2.7% | 12.1
Cc1cc(C)c2c(c1)/C(=C/C(=O)c1ccc(Br)s1)C(=O)N2 | 3.3% | 17.7% | 0.7% | ? | 7.7% | 21.4
Cc1nn(-c2ccccc2)c(C)c1/C=N/NC(=O)c1cc(-c2ccc(Cl)s2)[nH]n1 | -93.4% | ? | -4.5% | ? | -21.8% | 4.3
COc1ccccc1C(=O)N/N=C/c1ccc(Cl)s1 | -29.5% | ? | 28.5% | ? | ? | 25.5
O=C(CCN1CCOCC1)c1ccc2c(c1)OCCO2 | -68.9% | ? | -33.3% | 0.8% | 3.16µM* | -0.8
COc1ccc(C(=O)Nc2ccc(NC(=O)c3cnccn3)cn2)cc1 | -2.5% | -0.1% | -0.9% | ? | -3.8% | 9.5
COc1cccc(/C=C2/SC(=S)N(CCC(=O)N3CCOCC3)C2=O)c1 | -70.7% | ? | ? | -22.2% | ? | 7.7
Cc1cccc(C(=O)NC(=S)N2CCc3ccccc3C2)c1 | 0.0% | 1.41µM* | -9.1% | 7.1% | 3.55µM* | -9.6
Cc1ccc(NC(=O)COC(=O)c2ccc(S(=O)(=O)N3CCCCC3)cc2)cc1 | 18.0% | / | -1.7% | ? | / | 1.6
O=C(Sc1cccc2cccnc12)c1ccc(F)cc1 | / | 1.12µM* | 4.2% | ? | 4.47µM* | /
N=c1c2c(n(Cc3ccc(Cl)cc3)c3c1CCC3)CCC2 | -77.9% | -7.9% | -4.9% | 2.91µM* | ? | 7.6
O=C(CSc1ccc(-c2cccnc2)nn1)Nc1ccc(F)c(F)c1 | -19.3% | 16.4% | -3.5% | 13µM* | -6.2% | -6.9
O=c1cc(-c2ccccc2)oc2cc(O)ccc12 | 10µM* | 7.2% | / | / | -1.7% | 36.5
Cc1cc(C)cc(NC(=S)NC2CC3CCCC(C2)N3C2CCCC2)c1 (centres undefined) | -20.2% | 35.5µM* | -4.1% | -5.5% | 5.2% | -19.1
CSc1cccc(NC(=S)NCCCN2CCN(c3ccc(F)cc3)CC2)c1 | -24.1% | 6.31µM* | 7.0% | ? | ? | 5.4
COc1ccc(C)cc1NC(=S)NC12CN3CN(CN(C3)C1)C2 | / | -3.8% | 0.9% | -8.9% | -3.3% | /
O=C(Nc1ccc(C(O)c2ccccc2)cc1)[C@@H]1O[C@H](CO)[C@H](O)[C@H](O)[C@H]1O (some centres undefined) | 17.1% | / | / | / | / | /
O=C(COc1ccc(Cl)cc1Cl)Nc1ccc(-c2ccc(N3CCOCC3)nn2)cc1 | 86.4% | / | 6.5% | 25.0% | / | 2.8
COc1cc(C2Nc3ccc4ncccc4c3C3=C2C(=O)CCC3)cc(OC)c1O (centres undefined) | -75.1% | 2.82µM* | -8.0% | 15.6% | 13.4% | -9.9
CCOC(=O)C(c1ccccc1)C(Nc1cc(C(F)(F)F)cc(C(F)(F)F)c1)c1ccccn1 (centres undefined) | -15.8% | -6.0% | 1.3% | 25.7% | -6.5% | 17.9
O=C(Nc1ccccc1Cl)c1cc(C2CCCCN2C(=O)CCc2ccccc2)on1 (centres undefined) | 0.7% | / | / | / | / | /
NC(=O)c1cc2ccc(O)cc2oc1=NCc1ccccc1 | 48.7% | -7.1% | ? | 9.2µM* | -15.9% | -9.1
Cc1ccc(NC(=O)c2ccc([N+](=O)[O-])cc2)cc1S(=O)(=O)N(C)C | 42.5% | 6.2% | 3.3% | 18.3µM* | -4.8% | -21.6
Cc1ccc(OCC(=O)OCC(=O)NC2CC2)cc1C | -27.2% | / | -7.5% | 1.4% | / | 32.2
Cc1nc(N)sc1N=Nc1ccccc1C(F)(F)F | 7.08µM* | ? | ? | ? | -29.2% | 15.0
